High-throughput results: PubChem, Buhrlage Lab, Dana-Farber Cancer Institute and Novartis Institutes for BioMedical Research (Cambridge, Mass)
The list is not random: actives were taken first. Their share in the collection is about 5%.
USP10 block = blocks human USP10 ubiquitin-rhodamine cleavage; Q14694; purified USP10, Ub-rhodamine fluorescence, 60 min; inhibition, % at 20 µM; 47,000 tested, 1.1% active; AID 1645856
USP8 block = blocks human USP8 ubiquitin-rhodamine cleavage. purified USP8, Ub-rhodamine cleavage fluorescence, 30 min. inhibition, % at 20 µM. 47,000 tested, 4.2% active. AID 1645853
UCHL1 inh = blocks human UCHL1 ubiquitin-rhodamine cleavage; AID 1645859; 47,000 tested, 0.2% active; purified UCHL1, Ub-rhodamine cleavage fluorescence; inhibition, % at 20 µM; P09936
Target sequence (P09936 whole entry, looked up): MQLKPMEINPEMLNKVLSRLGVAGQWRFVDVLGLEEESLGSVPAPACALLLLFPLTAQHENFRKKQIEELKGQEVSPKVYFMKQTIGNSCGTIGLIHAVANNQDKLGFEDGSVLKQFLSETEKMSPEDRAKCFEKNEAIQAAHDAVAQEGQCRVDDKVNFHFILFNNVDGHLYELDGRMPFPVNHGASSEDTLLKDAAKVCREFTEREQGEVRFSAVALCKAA
USP7 block = human USP7 deubiquitinase inhibition | Q93009 | purified USP7, Ub-rhodamine cleavage fluorescence | inhibition, % at 20 µM | 47,000 tested, 0.3% active | AID 1645854
A number is an active result; . = inactive. Cut-off read from the data, not from the text of the source: active = inhibition above about 30%; inactive = the rest.

SMILES	USP10 block	USP8 block	UCHL1 inh	USP7 block
Cn1cncc1C(=O)N[C@@H]1C[C@@H](Oc2cccnc2)[C@H](O)[C@H]1N1CCCCC1	.	.	.	.
COc1cc(NC(=O)CSc2ncnc3scc(-c4ccccc4)c23)c(C(=O)O)cc1OC	30	.	.	.
CN1c2ccc(Cl)cc2-c2nc(SCC(=O)Nc3ccc(F)cc3)ncc2S1(=O)=O	.	50	.	.
Cn1ccc(-c2nc3ccccc3[nH]2)n1	.	30.1	.	.
O=C1NC(=N/N=C/c2ccccc2)SC1Cc1cc(C(F)(F)F)ccc1Cl (stereo unspecified)	47	.	.	.
O=C(c1nnc(-c2cc(S(=O)(=O)N3CCCCC3)c[nH]2)o1)N1CCCC1	.	.	.	.
COc1ccc2[nH]cc(S(=O)(=O)c3ccc(C)c(F)c3)c(=O)c2c1	.	.	.	.
Cc1ccc(Cl)cc1NC(=O)c1c(N2CCCC2=O)c2cc(F)ccc2n1C	.	.	.	.
Cc1sc(NC(=O)C2(c3ccc(Cl)cc3)CCC2)nc1-c1ccc2c(c1)CCN2C(=O)c1ccccc1F	.	.	.	.
Cc1cc(N2CCCCC2)nc2ccc(NC(=O)c3ccco3)cc12	.	58.1	.	.
COc1cccc(-c2c(NC(=O)C3CCCCC3)n(C)c3ccccc3c2=O)c1	.	.	.	.
CCn1cc2c(n1)c(=O)n(Cc1ccccc1)c(=O)n2CC(=O)NCc1ccc(C)cc1	.	60	.	.
O=C(O)Cn1cc(C(=O)C2CC2)c2ccccc21	.	.	.	.
COc1ccc(-n2ccn3c(CCC(=O)Nc4cccc(C)c4)nnc3c2=O)cc1	.	36	.	.
Cn1ccc(-c2cc(C(=O)NCc3ccccn3)c3ccccn23)n1	.	36	.	.
NC(=O)C1CCN(CCOc2ccc(-c3[nH]ncc3-c3ccc(Cl)cc3)c(O)c2)CC1	.	77	.	.
COc1ccc(Cn2c(-c3ccc(F)cc3)nc3c(c(=O)c4ccccc4n3C)c2=O)cc1	.	.	.	.
CN1CC2(COc3ccccc31)CN(C(=O)C1CCOCC1)CCO2 (stereo unspecified)	.	.	.	.
Cc1ccc(CNC(=O)c2c(O)c3cccc4c3n(c2=O)CC4)cc1	.	59	.	.
O=C(Nc1ccc2ccccc2c1)C(=O)C1C(=O)Nc2ccccc21 (stereo unspecified)	.	62	.	.
Cc1ccc(C2/C(=C(\O)c3ccc(F)cc3)C(=O)C(=O)N2c2nc3ccc(F)cc3s2)cc1 (stereo unspecified)	.	.	.	.
Cc1nc2ccccn2c1CC(=O)Nc1cccc(C2CCc3nncn3C2)c1 (stereo unspecified)	.	36	.	.
Nc1nc(-c2ccc3c(c2)NC(=O)CO3)cs1	.	.	.	.
COc1ccc(-c2cnn(-c3ccc(NC(=O)Nc4cccc(C(F)(F)F)c4)cc3)c2)cc1	.	31	.	.
COc1cccc2c1OC(C)(C)[C@H]1CC3(CCN(C(=O)COc4cccnc4)CC3)CO[C@H]21	.	67	.	.
SMILES	USP10 block	USP8 block	UCHL1 inh	USP7 block
Cc1ccc(C(=O)N2CCc3cc(-c4nc(NC(=O)CN5CCCC5)sc4C)ccc32)cc1	.	.	.	.
CC(=O)N1CCSc2ccc(S(=O)(=O)Nc3ccc(C)cc3Br)cc21	.	.	.	.
COc1ccccc1CNC(=O)c1oc(=O)c2ccccc2c1-c1ccc(C)cc1	.	.	.	.
CNc1nc2c(c(=O)n1C)CN(C(=O)Nc1cccc3ccccc13)CC2	.	90	.	.
CC1O[C@@H](c2ccc3c(c2O)C(=O)C2=C(C3=O)[C@@]3(O)C(=O)C(O)[C@](C)(O)C[C@@]3(O)C=C2)CC[C@@H]1OC(=O)/C=C/C=C/C=C/[C@@H]1O[C@@](C)(C(=O)O)O[C@H]1C (stereo partly specified)	.	.	38	.
CCc1nnc(C(=O)Nc2ccc(C(=O)NCc3ccc(OC(C)C)cc3)cc2)s1	38	.	.	.
O=C(NCCn1cc(SCC(=O)N2CCOCC2)c2ccccc21)c1ccccc1F	.	.	.	.
Cc1ccc(CNC(=O)Cn2c(=O)n(CCCC(=O)NCc3ccc(F)cc3)c(=O)c3ccccc32)cc1	44	43	.	.
COc1ccc(C(=O)/C=C2\NCCc3cc4c(cc32)OCCCO4)cc1OC	.	.	.	.
COc1cccc(CN2C(=O)c3cc4ccccc4n3CC2(C)C(=O)NC2CCCC2)c1 (stereo unspecified)	.	35	.	.
O=c1c2cnc(N3CCN(c4ccccc4)CC3)nc2ccn1Cc1ccc2c(c1)OCO2	.	.	.	.
Cc1cc(O)cc2c1C(=O)c1c(O)ccc(O)c1C2=O	.	.	.	.
Cc1ccccc1NC(=O)C(Sc1ccc(NC(=O)c2ccccc2C(=O)O)cc1)c1ccccc1 (stereo unspecified)	.	.	.	.
